Bioassay records (PubChem BioAssay)
Shiga inhibitor – blocks Shiga toxin action in Vero cells. AID 2315. Vero cells, Shiga toxin protein synthesis inhibition reporter. inhibition, % at 38.7 µM. actives 9.2% (n = 290,000); in the data active = inhibition mostly above about 28%, no sharp cut-off; inactive = mostly below about 43%; note: 0% is about no effect
FBPA Giardia inh – blocks Giardia fructose-bisphosphate aldolase activity | A8B2U2 | purified Giardia FBPA | Potency, µM (doses to about 59.6 µM), inactives show at the top dose activity, negative = inhibition, usual class: inhibitors | actives 0.71% (n = 290,000) | AID 2451; note: potency is the fitted concentration of half-maximal effect; % is set by controls: 0 for no effect and ±100 for the full control effect; nearly all actives have a fitted effect of over 55% in size
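Giardia FBPA (40 nM reagent) was preincubated 10 min at RT with compound (up to 57.5 uM final), then substrate plus GAPDH/TPI/NAD/arsenate coupling system with diaphorase/resazurin was added; resorufin fluorescence (525/598 nm) was read after 20 min.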
Cycloheximide cs – counter-screen hit for Shiga toxin inhibitors, cycloheximide; max response, %; cell reporter, cycloheximide protein synthesis inhibition counterscreen; actives 12% (n = 300,000); AID 2314; in the data active = max response mostly above about 13%, no sharp cut-off; inactive = mostly below about 14%; note: read at 38.3 µM for the half of the compounds with a filed dose; 0% is about no effect
LmPK inhibitor – inhibitors of Leishmania mexicana pyruvate kinase; Q27686; purified LmPK, Kinase-Glo ATP luminescence, 1 h; Potency, µM (highest dose often 57.5 µM), inactives show at the top dose activity change, negative = inhibition, usual class: inhibitors; actives 0.37% (n = 290,000); note: potency is the fitted concentration of half-maximal effect; % is set by controls: 0 for no effect and ±100 for the full control effect
Target sequence (Q27686 whole entry, looked up): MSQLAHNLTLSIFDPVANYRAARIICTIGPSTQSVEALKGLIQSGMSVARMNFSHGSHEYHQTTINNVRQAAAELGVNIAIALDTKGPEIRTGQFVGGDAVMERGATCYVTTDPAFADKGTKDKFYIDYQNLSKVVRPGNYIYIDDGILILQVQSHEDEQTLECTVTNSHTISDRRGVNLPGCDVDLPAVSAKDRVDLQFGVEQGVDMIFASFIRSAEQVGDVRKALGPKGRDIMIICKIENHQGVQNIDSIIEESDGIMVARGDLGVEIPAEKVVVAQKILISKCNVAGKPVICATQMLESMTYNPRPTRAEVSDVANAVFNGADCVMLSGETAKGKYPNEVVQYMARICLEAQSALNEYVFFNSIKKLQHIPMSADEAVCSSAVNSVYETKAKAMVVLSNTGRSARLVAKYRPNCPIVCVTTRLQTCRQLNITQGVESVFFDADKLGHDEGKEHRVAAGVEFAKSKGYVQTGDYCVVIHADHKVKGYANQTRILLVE
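Purified LmPK (0.1 nM) converted ADP (0.1 mM) to ATP with PEP (0.5 mM) in imidazole buffer pH 7.2 with KCl and MgCl2, 1 h at room temperature. ATP was read by Kinase-Glo luminescence; data normalized to uninhibited and no-enzyme controls.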
TbPYK inhibitor – blocks Trypanosoma brucei pyruvate kinase | Q57TT1 | TbPYK enzyme, Kinase-Glo Plus ATP luminescence, 45 min | Potency, µM (top dose mostly 76.8 µM), without a hit: at the top dose activity, negative = inhibition, hits mostly inhibitors | actives 0.12% (n = 410,000); note: potency is the fitted concentration of half-maximal effect; % is set by controls: 0 for no effect and ±100 for the full control effect; nearly all actives have a fitted effect of over 50% in size
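Assay buffer: 50 mM TEA pH 7.2, 100 mM KCl, 10 mM MgCl2, 0.05% BSA, 0.01% Tween-20. Pyruvate kinase from T. brucei plus substrate met compound, then ADP (130 uM final). Luminescence was read post 45 min RT.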
Sm TGR block – inhibitors of Schistosoma mansoni thioredoxin glutathione reductase; Q962Y6; purified TGR, DTNB reduction, TNB absorbance 405 nm; Potency, µM (top dose mostly 114 µM), for the others: top-dose activity change, negative = inhibition, most hits filed as inhibitors; actives 3% (n = 360,000); note: potency is the fitted concentration of half-maximal effect; % is set by controls: 0 for no effect and ±100 for the full control effect; nearly all actives have a fitted effect of over 60% in size
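Kinetic colorimetric format: TGR-catalysed, NADPH-driven DTNB reduction monitored via TNB absorbance. Enzyme dispensed at 20 nM; compound exposure 15 min at room temperature before reaction start.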
* hit, by the source's call; ? = inconclusive; · = not tested or not shown; [ ] = another dose, or the depositor's remark. The sample as a whole holds a higher share of hits than the screen did. Unless noted, calls come from the whole dose curve; as a rule, active = well fitted curve in the direction sought with a large enough effect; inconclusive = small, poorly fitted or top-dose-only effect, or another doubt; inactive = no such curve, though single readings can be large; an effect the other way counts as inactive or inconclusive.

SMILES	Shiga inhibitor	FBPA Giardia inh	Cycloheximide cs	LmPK inhibitor	TbPYK inhibitor	Sm TGR block
N#Cc1c(NC(=O)C2CCCO2)sc2c1CCCCCC2 (centres undefined)	83.9*	0.9%	39.0*	0.4%	5.8%	3.5%
CCOc1cc2[nH]c(=O)n(CCC(=O)N3CCN(c4cccc(Cl)c4)CC3)c(=O)c2cc1OCC	·	·	·	·	-2.7%	0.8%
Cc1cccc(NC(=O)CSc2nnc(-c3ccccc3C)o2)c1	68.8*	-2.8%	36.9*	0.6%	-3.3%	-6.7%
COc1ccc(-c2cc3ccc(O)c(CN4CCCC4)c3oc2=O)cc1OC	·	·	·	·	1.0%	-19.7%
O=C(Nc1ccc2nc(-c3ccco3)[nH]c2c1)c1ccco1	45.0*	-9.8%	33.2*	-15.3%	4.9%	-34.9%
COc1ccc(C2=Nc3ccc(OC(F)(F)F)cc3NC(c3cccnc3)=N2)cc1	·	·	·	·	-3.0%	1.7%
O=C(COC(=O)c1ccccn1)Nc1cccnc1Cl	·	·	·	·	3.5%	0.3%
CCOc1ccccc1NC(=O)c1nc2nc(C)cc(C(F)F)n2n1	·	·	·	·	-9.0%	6.7%
COc1ccc(-c2ccc(C(=O)C3CC3)cc2)cc1	64.7*	4.2%	16.2*	-12.4%	5.9%	-1.0%
Cc1ccc(CN2CCNC(=O)C2CC(=O)N(C)C2CCCCC2)o1 (centres undefined)	-7.7	-0.7%	-1.4	-1.9%	-25.0%	?
Cc1ccc(Nc2ccc(NCc3ccccc3)nn2)cc1C	67.6*	0.7%	32.6*	-4.6%	-2.8%	1.0%
C/C(=N\NC(=O)c1ccc(Cl)cc1)c1ccc(N2CCOCC2)cc1	20.2	-0.9%	24.9*	-0.5%	-4.5%	0.3%
CCn1cc(C(=O)N(C)c2ccc(OC)cc2OC)c2cc(OC)c(OC)cc2c1=O	58.0*	6.5%	47.1*	1.7%	4.9%	2.8%
CCc1ccc(NC(=O)CSCCO)cc1	36.8*	2.4%	13.5	-2.4%	-10.5%	-8.3%
Cc1ccccc1CN1C(=O)CS/C1=N/N=C/c1ccco1	-11.9	-15.0%	-0.8	5.3%	0.2%	11.2µM*
CCOc1cc(C(Nc2cc(C)ccn2)c2ccc3cccnc3c2O)ccc1OC (centres undefined)	·	·	·	·	53.6%	0.282µM*
C/C(CC(=O)NC1CCCC1)=N\NC(=O)Cc1cccs1	19.8	0.6%	15.5*	-0.6%	-10.9%	-12.1%
Cc1ccccc1Cn1c(CN2CCC(C(=O)NCCN(C)C)CC2)cc2ccccc21	·	·	·	·	-0.2%	6.4%
O=C(O)c1ccccc1Nc1ccc([N+](=O)[O-])cc1C(=O)O	-3.6	-14.4%	-0.5	3.1%	0.8%	-13.6%
CCN(Cc1ccccc1)c1ccc(N=Nc2nn(C)c(C)c2[N+](=O)[O-])cc1	23.6	0.0%	17.2*	-6.7%	3.3%	-5.1%
CCOc1ccccc1NC(=O)c1c(NC(=O)CNCc2ccco2)sc2c1CCC2	-6.0	6.3%	-0.9	0.7%	·	-1.9%
O=C(N/N=C/c1ccco1)c1cc(-c2cccc3ccccc23)n[nH]1	58.0*	0.2%	26.3*	-0.7%	-5.4%	-18.2%
O=C(Nc1nc2ccccc2[nH]1)c1ccccc1O	97.2*	8.5%	36.8*	-12.5%	3.9%	1.9%
Cn1c(=O)[nH]c(=O)c2c1[nH]c(=S)n2Cc1ccc(Cl)cc1	-2.1	?	-0.4	?	5.62µM*	-4.9%
Cc1ncc(CN2CCCC(C(=O)Nc3ccc(-c4ccco4)cc3)C2)cn1 (centres undefined)	4.2	·	11.6	-11.2%	-9.5%	44.7µM*
SMILES	Shiga inhibitor	FBPA Giardia inh	Cycloheximide cs	LmPK inhibitor	TbPYK inhibitor	Sm TGR block
O=C(Nc1cccc(Cl)c1)c1csc(-c2ccccc2)n1	97.8	?	43.0*	1.9%	2.5%	2.1%
Cn1c(CC(=O)Nc2ccccc2F)nnc1SCC(=O)N1CCOCC1	41.8	·	29.9*	-6.0%	1.0%	0.0%
O=C(NCCc1c[nH]c2ccccc12)C(=O)Nc1ccccc1	83.4	0.3%	29.3*	6.9%	4.4%	5.5%
CC(C)(C)C(=O)N1CCN(c2ccc(NC(=O)c3ccc([N+](=O)[O-])o3)cc2)CC1	39.3*	-4.5%	51.9*	-4.4%	-0.2%	-25.7%
COc1ccc(NC(=O)COC(=O)c2c(F)cccc2Cl)cc1OC	76.4*	0.6%	40.6*	2.0%	·	-1.0%
CCCN(C(=O)Cn1ncc2c1-c1ccccc1OC2)c1cccc(C)c1	·	·	·	·	0.8%	-5.5%
Cc1ccc(CNC(=O)CNC(=O)c2ccc(C(C)(C)C)cc2)n1C	·	·	·	·	-18.6%	·
O=C(N/N=C/C=C/c1ccccc1)c1cccs1	75.0*	-17.8%	41.5*	-8.3%	2.0%	-2.1%
CC(C)(C)c1ccc(N2C[C@@H](COc3ccc(C(=O)O)cc3)CC2=O)cc1	25.4	5.6%	10.7	·	·	·
CN1CCN(c2ccc3ccccc3n2)CC1	·	-6.2%	·	·	·	·
CCn1c2ccc(OC)cc2c2nc3ccccc3nc21	11.3	-1.2%	5.5	6.4%	1.4%	1.3%
C=C(C)C1CC=C(C)/C(=N/NC(=O)COc2ccc(C)cc2)C1 (centres undefined)	-9.3	6.4%	-1.5	3.4%	3.1%	6.9%
O=C1CC(N2CCC(c3nc4ccccc4o3)CC2)C(=O)N1c1ccc(Cl)c(C(F)(F)F)c1 (centres undefined)	6.8	-2.7%	3.3	0.1%	-2.6%	14.1µM*
CCN(Cc1ccncc1)C(=O)c1cc(COc2c(F)cccc2F)on1	-2.5	6.4%	9.2	-2.0%	-11.3%	-3.6%
O=C(Cc1ccc(NC(=O)N2CCSc3ncccc32)cc1)NCc1ccccc1	·	·	·	·	-17.0%[15.4 µM]	5.6%
O=C(NCc1ccccn1)c1cc(-c2ccc(Cl)cc2)nc2ccccc12	33.1*	5.4%	9.6	0.1%	-10.6%	-8.1%
Cc1ccc(S(=O)(=O)CCC(=O)Nc2ccccc2C)cc1	-6.9	-2.1%	-1.8	1.7%	0.1%	39.8µM*
C[C@H](NC(N)=O)C(=O)Nc1ccc2c(c1)OCO2	3.4	5.4%	23.4*	1.2%	-1.0%	-11.0%
